# NPC1 promoter act = qHTS Assay for NPC1 Promoter Activators | actives 2.4% (n = 320,000) | Potency, µM (top dose mostly 9.22 µM), inactives show at the top dose activation, actives largely listed as activators | Huh7 NPC1 promoter luciferase reporter, 24 h | AID 485313, 2010; further: % of control where 0% means no effect; nearly all actives have a fitted effect of over 60% in size
#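 In 1536-well qHTS, Huh7 cells harboring an NPC1 promoter–luciferase construct received compound for 24 h; activation was quantified by luminescence following luciferase reagent addition.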
# ELG1 DNA repair = qHTS screen for small molecules that inhibit ELG1-dependent DNA repair in human embryonic kidney (HEK293T) cells expressing luciferase-tagged ELG1 | HEK293T ELG1-luciferase reporter, luminescence, 16 h; DNA damage induced by 5-fluorouridine | Potency, µM (highest dose often 46.1 µM), for inactives: top-dose activity change, negative = inhibition, most hits filed as inhibitors | actives 2.3% (n = 330,000); further: on the % scale 0 is the no-effect control and ±100 the full control effect; nearly all actives have a fitted effect of over 55% in size
#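 HEK293T cells expressing luciferase-tagged ELG1 (2,000/well) received 5-Fluorouridine plus compound or DMSO for 16 hr at 37 °C. Luciferase was read by ONE-Glo luminescence after 30 min at room temperature.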
# Rab9 promoter act = qHTS Assay for Rab9 Promoter Activators | Potency, µM (doses to about 9.22 µM), for the others: at the top dose activation, negative = inhibition, actives largely listed as activators | Huh7 Rab9 promoter-luciferase reporter, luminescence, 24 h | actives 2.8% (n = 320,000); further: % of control where 0% means no effect; nearly all actives have a fitted effect of over 60% in size
#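 Promoter activation is measured as luciferase luminescence in Huh7 cells stably transfected with a Rab9 promoter–luciferase construct, following 24 h compound exposure at 37 °C and 10 min reagent incubation at ambient temperature.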
# ELG1 genotoxic = qHTS screen for small molecules that induce genotoxicity in human embryonic kidney (HEK293T) cells expressing luciferase-tagged ELG1; HEK293T ELG1-luciferase reporter, luminescence, 16 h; Potency, µM (highest dose often 46 µM), for the others: top-dose activity change, positive = activation, hits mostly activators; actives 1.3% (n = 330,000); AID 504466, 2011; further: % of control where 0% means no effect; nearly all actives have a fitted effect of over 60% in size
#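 DMSO vehicle served as control against compound-treated ELG1-luciferase HEK293T cells; exposure lasted 16 hr at 37 °C and 5% CO2, followed by ONE-Glo luminescence detection after 30 min.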
# FLuc counter = qHTS profiling assay for firefly luciferase inhibitor/activator using purifed enzyme and Km concentrations of substrates (counterscreen for miR-21 project) | Luciferin 4-monooxygenase (Photinus pyralis), P08659 | purified FLuc, Km substrates, luminescence inhibition | Potency, µM (highest dose often 57.5 µM), for inactives: at the highest dose activity change, negative = inhibition, actives largely listed as inhibitors | actives 6.9% (n = 360,000) | AID 588342, 2011;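 further: plate controls were vehicle for no effect and reference inhibitor for full effect; nearly all actives have a fitted effect of over 55% in size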
# Target sequence (P08659 whole entry, looked up): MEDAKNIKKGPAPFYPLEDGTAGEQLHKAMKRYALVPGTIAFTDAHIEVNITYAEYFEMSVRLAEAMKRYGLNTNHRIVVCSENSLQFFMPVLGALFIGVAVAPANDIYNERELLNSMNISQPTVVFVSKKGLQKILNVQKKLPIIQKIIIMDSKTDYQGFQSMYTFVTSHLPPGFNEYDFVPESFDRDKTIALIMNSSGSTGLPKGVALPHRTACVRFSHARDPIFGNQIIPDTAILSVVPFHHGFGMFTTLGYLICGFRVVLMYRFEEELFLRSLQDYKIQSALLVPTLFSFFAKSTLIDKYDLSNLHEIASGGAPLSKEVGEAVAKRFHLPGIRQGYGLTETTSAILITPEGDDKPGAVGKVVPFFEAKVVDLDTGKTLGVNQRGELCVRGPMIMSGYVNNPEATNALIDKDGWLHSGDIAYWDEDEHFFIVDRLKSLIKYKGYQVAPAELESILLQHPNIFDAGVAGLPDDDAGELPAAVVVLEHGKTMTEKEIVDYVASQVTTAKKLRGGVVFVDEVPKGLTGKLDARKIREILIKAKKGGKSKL
#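 Purified P. pyralis luciferase, 10 nM final, with Km-level 10 uM D-luciferin and 10 uM ATP in 50 mM Tris acetate pH 7.5, 10 mM Mg acetate, 0.01% Tween-20, 0.05% BSA; 6-point qHTS titration about 60 µM downward; luminescence read.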
# SMN2 splice enh = qHTS Assay for Enhancers of SMN2 Splice Variant Expression | HEK293 SMN2-luciferase splicing reporter, luminescence, 30-36 h | Potency, µM (highest dose often 46.1 µM), inactives show at the top dose activity change, positive = activation, most hits filed as activators | actives 2.8% (n = 210,000) | AID 1458, 2008; further: % of control where 0% means no effect; nearly all actives have a fitted effect of over 55% in size
#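 HEK293 cells carry an SMN2 minigene-luciferase reporter in which exon 7 inclusion puts luciferase in frame. Cells were seeded at 2000 cells/well, attached for 10-12 hours, then exposed to compounds for 30-36 hours at 37C before ONE-Glo luminescence.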
# * marks the source's active call; other numbers are inactive results; ? = inconclusive; nt = not tested or not shown. Hits are enriched below; roughly 9.2% of the tested compounds scored in any of these assays. The call rests on the fitted dose curve; in most records, active means well fitted curve in the direction sought with a large enough effect; inconclusive means small, poorly fitted or top-dose-only effect, or another doubt; inactive means no such curve, though single readings can be large; an effect the other way counts as inactive or inconclusive. Potency means the concentration at half of the fitted maximal effect.
SMILES,NPC1 promoter act,ELG1 DNA repair,Rab9 promoter act,ELG1 genotoxic,FLuc counter,SMN2 splice enh
COc1ccc2cc3c(N)c(C(=O)NCc4ccco4)sc3nc2c1,?,?,2µM*,14.9%,6.01µM*,12.6µM*
Cn1cc(SCC(=O)Nc2nccs2)c2ccccc21,?,?,?,20.6µM*,12µM*,11.2µM*
COc1cc([N+](=O)[O-])cc(/C=N/NC(=O)c2cc(-c3ccccc3)nc3ccccc23)c1O,0.4%,?,-10.1%,?,?,nt
O=c1[nH]c(C2CCCN(S(=O)(=O)c3ccc(F)cc3)C2)nc2c1nnn2Cc1ccc(F)cc1 (centres undefined),-1.9%,?,-2.8%,2.4%,0.7%,nt
CC1(C)CC(=O)C(N=Nc2ccc(OC(F)F)cc2)=C(O)C1,-0.6%,?,3.0%,?,16.9µM*,-15.5%
CC(=O)N1CCc2cc(S(=O)(=O)CCC(=O)NCc3ccc(F)cc3)ccc21,-6.2%,-3.3%,-3.2%,-0.5%,0.4%,nt
COc1cc(C(=O)NCCOc2cccc3cccnc23)cc(OC)c1OC,-22.4%,8.2µM*,-21.6%,-11.3%,1.0%,-18.3%
O=C(Nc1nc2ccccc2[nH]1)c1ccc(Cl)c(S(=O)(=O)N2CCCC2)c1,?,?,27.7%,7.2%,12µM*,-18.7%
C/C(=N\O)c1ncc(C(F)(F)F)cc1Cl,-1.8%,1.2%,-1.1%,2.6%,-0.6%,nt
CCc1ccc(NC(=O)CC(c2ccc(C)cc2)N2Cc3ccccc3C2=O)cc1 (centres undefined),nt,nt,nt,nt,-1.3%,nt
Cc1ccc(NC(=O)c2cc3c(s2)CCC3)cc1S(=O)(=O)N1CCOCC1,4.5%,23.1µM*,-3.7%,-15.5%,13.5µM*,-36.5%
O=C(CCCCCN1C(=O)c2cccc3cccc(c23)C1=O)NC1CCS(=O)(=O)C1 (centres undefined),-4.9%,9.6%,-2.2%,5.3%,15.1µM*,nt
Cn1nc(C(=O)OCC(=O)Nc2ccc(F)cc2Cl)c2ccccc2c1=O,nt,?,nt,1.0%,nt,nt
Cc1n[nH]c(=O)nc1N/N=C/c1ccco1,-5.2%,16.1%,-0.1%,10.0%,0.7%,nt
Cc1ccc(/C=C/c2nc3ccccc3n2S(=O)(=O)c2cccc(Cl)c2)cc1,nt,nt,nt,nt,0.675µM*,nt
Cc1nc2nc(CNC(=O)c3cccc(F)c3)nn2c(C)c1CCC(=O)Nc1cccc(Cl)c1,nt,nt,nt,nt,1.7%,nt
O=C(Nc1ccc2nc3ccccc3nc2c1)c1ccccc1,1.41µM*,?,0.562µM*,?,1.69µM*,3.98µM*
Cn1nnc2c(NCc3ccco3)nccc21,-1.8%,12.7%,0.9%,1.7%,2.3%,-6.5%
COCCNC(=O)COCc1cc(-c2ccc3c(c2)OCO3)on1,-3.8%,11.6%,-0.6%,4.6%,?,nt
CC(=O)Nc1ccccc1,nt,10.1%,nt,2.4%,nt,2.8%
Cc1ccc(C(=O)CC2(O)C(=O)N(Cc3ccccc3)c3ccc(Br)cc32)cc1 (centres undefined),nt,nt,nt,nt,-5.4%,nt
O=C1C=C(Nc2cccc3cccnc23)c2ccccc2C1=O,-36.7%,?,-38.6%,?,-5.7%,nt
COc1cc(/C=N/NC(=O)c2ccccc2O)ccc1OC(=O)CC1SC(=O)NC1=O (centres undefined),1.1%,?,1.0%,3.2%,16.9µM*,nt
O=C(Nc1ccc(Oc2cccnc2)cc1)c1ccccc1F,?,?,2.82µM*,3.1%,12µM*,-1.3%
C=CCOC(=O)/C(=C/c1cccc2ccccc12)NC(=O)c1ccccc1,10.2%,?,19.8%,9.6%,19µM*,?
SMILES,NPC1 promoter act,ELG1 DNA repair,Rab9 promoter act,ELG1 genotoxic,FLuc counter,SMN2 splice enh
O=C(NCCc1ccccc1)c1ccccc1Cl,0.355µM*,?,0.447µM*,?,1.9µM*,nt
O=C(NCc1ccc(Cl)cc1)C(=O)c1cn(CC(=O)N2CCOCC2)c2ccccc12,-2.6%,9.8%,-1.7%,5.7%,-16.8%,nt
Cc1cc(=O)n2nc(-c3ccccc3)sc2n1,?,?,2µM*,?,?,12.6µM*
O=C(NCc1ccc2c(c1)CCN2C(=O)c1ccncc1)c1cccc(F)c1,nt,nt,nt,nt,5.8%,nt
CCN(CC)C(=O)c1sc2nc(-c3ccc(OC)cc3)cn2c1C,1.78µM*,?,?,?,7.57µM*,?
CCOC(=O)c1ccc(NC(=O)CCc2nc(-c3ccccc3Cl)no2)cc1,22.6%,-5.4%,-7.5%,1.4%,8.3%,-19.1%
CC(C)CN1C(=O)c2ccc(C(=O)Nc3nccs3)cc2C1=O,?,?,?,?,6.75µM*,5.9%
COc1ccc(Cl)cc1NC(=O)CN1CCC(NC(=O)C2CC2)CC1,0.6%,9.2µM*,-1.2%,-17.2%,-1.2%,nt
CCC(=O)n1nc(-c2ccc(Cl)cc2)nc1SC,28.3%,?,?,?,?,12.6µM*
COc1cccc(NC(=O)c2ccc3c(c2)C(=O)N(CC2CCCO2)C3=O)c1 (centres undefined),3.1%,23.9%,0.4%,3.0%,16.9µM*,nt
O=c1cc(-c2ccccc2O)oc2cc(O)ccc12,nt,nt,nt,nt,nt,25.1µM*
COc1ccccc1CCNC(=O)C(=O)c1cn(CC(=O)N2CCOCC2)c2ccccc12,15.3%,?,18.0%,9.8%,23.9µM*,nt
CCn1c(C)nc2cc(C(=O)NNC(=S)Nc3ccc(OC)cc3)ccc21,-0.1%,-4.7%,18.5%,6.1%,?,-4.7%
Cn1cccc1C(=O)C(=O)Nc1cc(Cl)cc(Cl)c1,?,?,?,24.7%,?,-4.4%
CCOC(=O)C1CCCN(C(=O)c2ccccc2NC(=O)c2nsc3ccccc23)C1 (centres undefined),nt,nt,nt,nt,-16.9%,nt
COc1ccc(-c2cc(C(=O)NNC(=O)c3csc(N4CCOCC4)n3)c3ccccc3n2)cc1,-2.2%,?,2.4%,-23.5%,12µM*,nt
CC(=O)NC(=S)Nc1ccc(-c2nc3ccc(C)cc3s2)cc1,0.447µM*,?,0.447µM*,?,2.13µM*,12.6µM*
CCOC(=O)c1cnn(-c2ccc(NS(=O)(=O)c3ccc(Cl)cc3)cc2)c1C(F)(F)F,-0.9%,23.1µM*,-10.0%,-6.1%,2.7%,nt
O=[N+]([O-])c1ccc(-c2nc(NCC3CCCO3)c3ccccc3n2)cc1 (centres undefined),-2.4%,8.2µM*,-9.4%,-14.3%,1.5%,nt

# High-throughput results deposited in PubChem BioAssay by National Center for Advancing Translational Sciences (NCATS).
